Results published in PubChem BioAssay (EPA / NIEHS).
The source made the active and inactive calls. Rule for the calls: active = hit-call score of the fitted dose curve at least 0.9, where 1 is the maximum; inactive = score below 0.9.

Read-out: ATP-citrate lyase (ACLY), ACLY (gene 47)
Assay: LTEA_HepaRG_ACLY: Life Technologies and Expression Analysis (LTEA) Assay for ATP-citrate lyase (ACLY) using HepaRG (AID 2283466)
Conditions: mRNA level, 48 h; actives raise or lower the signal
Method in brief: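 Differentiated human HepaRG cells in serum-free induction medium exposed 48 h, in duplicate, to eight half-log concentrations from 100 uM top in 0.5% DMSO; ACLY mRNA measured by qRT-PCR, normalized to ACTB, GAPDH, POLR2A, fitted bidirectionally versus DMSO.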

SMILES	AC50	outcome
CCCCC(O)(Cn1cncn1)c1ccc(Cl)cc1Cl (configuration not stated)	12.3 µM (active)	–
CC(C)N1C(=O)c2ccccc2NS1(=O)=O	–	inactive
O=C(Nc1ccccc1-c1ccc(Cl)cc1)c1cccnc1Cl	–	inactive
N#CN=C1SCCN1Cc1ccc(Cl)nc1	–	inactive
CCNC(=O)NC(=O)C(C#N)=NOC	–	inactive
Cc1c(COC(=O)[C@@H]2[C@H](/C=C(\Cl)C(F)(F)F)C2(C)C)cccc1-c1ccccc1	–	inactive
C=C(C)CN(CC)c1c([N+](=O)[O-])cc(C(F)(F)F)cc1[N+](=O)[O-]	–	inactive
CC(C)C1(C)N=C(c2ncccc2C(=O)O)NC1=O (configuration not stated)	–	inactive
CCCC(=NOCC)C1=C(O)CC(CC(C)SCC)CC1=O (configuration not stated)	–	inactive
O=C1C2CC=CCC2C(=O)N1SC(Cl)(Cl)Cl (configuration not stated)	–	inactive
COCc1cnc(C2=NC(C)(C(C)C)C(=O)N2)c(C(=O)O)c1 (configuration not stated)	–	inactive
Cc1nc(N(C)C)nc(OC(=O)N(C)C)c1C	–	inactive
CC(C)N1C(=O)N(c2ccccc2)CSC1=NC(C)(C)C	84.3 µM (active)	–
Clc1cccc(C(Cl)(Cl)Cl)n1	–	inactive
CC1(C)CON(Cc2ccccc2Cl)C1=O	–	inactive
CN/C(=N\[N+](=O)[O-])NCc1cnc(Cl)s1	–	inactive
Cc1ccc(N=CN(C)C=Nc2ccc(C)cc2C)c(C)c1	–	inactive
CCN(CC)c1nc(C)cc(OP(=S)(OC)OC)n1	–	inactive

SMILES	AC50	outcome
COCC(C)N(C(=O)CCl)c1c(C)csc1C (configuration not stated)	–	inactive
CCOc1nc(C(Cl)(Cl)Cl)ns1	23.8 µM (active)	–
CCC(C)n1c(=O)[nH]c(C)c(Br)c1=O (configuration not stated)	–	inactive
Nc1cnn(-c2ccccc2)c(=O)c1Cl	–	inactive
N#Cc1c(Cl)cccc1Cl	–	inactive
CCN(CC)C(=O)C(C)Oc1cccc2ccccc12 (configuration not stated)	–	inactive
CC1(C)C(C(=O)OC(C#N)c2cccc(Oc3ccccc3)c2)C1(C)C (configuration not stated)	–	inactive
CC(C)Nc1nc(Cl)nc(NC(C)C)n1	–	inactive
N#Cc1c[nH]cc1-c1cccc2c1OC(F)(F)O2	–	inactive
Cn1c(-c2ccccc2)cc(-c2ccccc2)[n+]1C	–	inactive
CCCN(CC)CC1COC2(CCC(C(C)(C)C)CC2)O1 (configuration not stated)	–	inactive
CCNP(=S)(OC)O/C(C)=C/C(=O)OC(C)C (configuration not stated)	67 µM (active)	–
CS(=O)(=O)c1ccc(C(=O)C2C(=O)CCCC2=O)c([N+](=O)[O-])c1	–	inactive
COP(=S)(OC)Oc1ccc([N+](=O)[O-])c(C)c1	–	inactive
COC(=O)NC(=S)Nc1ccccc1NC(=S)NC(=O)OC	–	inactive
COc1cc(Cl)c(OC)cc1Cl	–	inactive
CC(C)(C)C(=O)C(Oc1ccc(Cl)cc1)n1cncn1 (configuration not stated)	66.5 µM (active)	–
CCCCOCN(C(=O)CCl)c1c(CC)cccc1CC	–	inactive

Read-out: Peroxisomal acyl-coenzyme A oxidase 1 (ACOX1) gene, ACOX1 (gene 51)
Assay: LTEA_HepaRG_ACOX1: Life Technologies and Expression Analysis (LTEA) Assay for Peroxisomal acyl-coenzyme A oxidase 1 (ACOX1) gene using HepaRG (AID 2283467)
Conditions: mRNA level, 48 h; actives raise or lower the signal
Method in brief: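 Differentiated human HepaRG cells were exposed in duplicate for 48 h in serum-free induction medium to eight half-log concentrations up to 100 uM in 0.5% DMSO. ACOX1 mRNA was then quantified by TaqMan qRT-PCR, normalized to ACTB, GAPDH and POLR2A.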

SMILES	AC50	outcome
CCCCC(O)(Cn1cncn1)c1ccc(Cl)cc1Cl (configuration not stated)	69.4 µM (active)	–
CC(C)N1C(=O)c2ccccc2NS1(=O)=O	–	inactive
O=C(Nc1ccccc1-c1ccc(Cl)cc1)c1cccnc1Cl	–	inactive
N#CN=C1SCCN1Cc1ccc(Cl)nc1	–	inactive
CCNC(=O)NC(=O)C(C#N)=NOC	–	inactive
Cc1c(COC(=O)[C@@H]2[C@H](/C=C(\Cl)C(F)(F)F)C2(C)C)cccc1-c1ccccc1	–	inactive
C=C(C)CN(CC)c1c([N+](=O)[O-])cc(C(F)(F)F)cc1[N+](=O)[O-]	–	inactive
CC(C)C1(C)N=C(c2ncccc2C(=O)O)NC1=O (configuration not stated)	–	inactive
CCCC(=NOCC)C1=C(O)CC(CC(C)SCC)CC1=O (configuration not stated)	–	inactive
O=C1C2CC=CCC2C(=O)N1SC(Cl)(Cl)Cl (configuration not stated)	–	inactive
COCc1cnc(C2=NC(C)(C(C)C)C(=O)N2)c(C(=O)O)c1 (configuration not stated)	–	inactive
Cc1nc(N(C)C)nc(OC(=O)N(C)C)c1C	–	inactive
CC(C)N1C(=O)N(c2ccccc2)CSC1=NC(C)(C)C	–	inactive
Clc1cccc(C(Cl)(Cl)Cl)n1	–	inactive
CC1(C)CON(Cc2ccccc2Cl)C1=O	–	inactive
CN/C(=N\[N+](=O)[O-])NCc1cnc(Cl)s1	–	inactive
Cc1ccc(N=CN(C)C=Nc2ccc(C)cc2C)c(C)c1	–	inactive
CCN(CC)c1nc(C)cc(OP(=S)(OC)OC)n1	–	inactive

SMILES	AC50	outcome
COCC(C)N(C(=O)CCl)c1c(C)csc1C (configuration not stated)	–	inactive
CCOc1nc(C(Cl)(Cl)Cl)ns1	1.11 µM (active)	–
CCC(C)n1c(=O)[nH]c(C)c(Br)c1=O (configuration not stated)	21.6 µM (active)	–
Nc1cnn(-c2ccccc2)c(=O)c1Cl	–	inactive
N#Cc1c(Cl)cccc1Cl	–	inactive
CCN(CC)C(=O)C(C)Oc1cccc2ccccc12 (configuration not stated)	69.8 µM (active)	–
CC1(C)C(C(=O)OC(C#N)c2cccc(Oc3ccccc3)c2)C1(C)C (configuration not stated)	–	inactive
CC(C)Nc1nc(Cl)nc(NC(C)C)n1	–	inactive
N#Cc1c[nH]cc1-c1cccc2c1OC(F)(F)O2	–	inactive
Cn1c(-c2ccccc2)cc(-c2ccccc2)[n+]1C	21.2 µM (active)	–
CCCN(CC)CC1COC2(CCC(C(C)(C)C)CC2)O1 (configuration not stated)	–	inactive
CCNP(=S)(OC)O/C(C)=C/C(=O)OC(C)C (configuration not stated)	–	inactive
CS(=O)(=O)c1ccc(C(=O)C2C(=O)CCCC2=O)c([N+](=O)[O-])c1	–	inactive
COP(=S)(OC)Oc1ccc([N+](=O)[O-])c(C)c1	–	inactive
COC(=O)NC(=S)Nc1ccccc1NC(=S)NC(=O)OC	–	inactive
COc1cc(Cl)c(OC)cc1Cl	–	inactive
CC(C)(C)C(=O)C(Oc1ccc(Cl)cc1)n1cncn1 (configuration not stated)	–	inactive
CCCCOCN(C(=O)CCl)c1c(CC)cccc1CC	–	inactive
